The whole screen tested about 310,000 compounds, of which about 14,000 (4.5%) showed an effect of 50% or more. The effect is printed as a negative number. For the sample, strong results were picked, then their nearest neighbours and some compounds at random.
target: human ether-à-go-go-related gene (hERG) potassium channel (human, UniProt Q12809); assay: primary screen, population patch clamp on CHO cells stably expressing hERG; higher = less effect of the substance
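Further: peak tail current of the secondary pulse compared with the same well before compound.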

human ether-à-go-go-related gene (hERG) potassium channel, sequence (Q12809 whole entry, looked up): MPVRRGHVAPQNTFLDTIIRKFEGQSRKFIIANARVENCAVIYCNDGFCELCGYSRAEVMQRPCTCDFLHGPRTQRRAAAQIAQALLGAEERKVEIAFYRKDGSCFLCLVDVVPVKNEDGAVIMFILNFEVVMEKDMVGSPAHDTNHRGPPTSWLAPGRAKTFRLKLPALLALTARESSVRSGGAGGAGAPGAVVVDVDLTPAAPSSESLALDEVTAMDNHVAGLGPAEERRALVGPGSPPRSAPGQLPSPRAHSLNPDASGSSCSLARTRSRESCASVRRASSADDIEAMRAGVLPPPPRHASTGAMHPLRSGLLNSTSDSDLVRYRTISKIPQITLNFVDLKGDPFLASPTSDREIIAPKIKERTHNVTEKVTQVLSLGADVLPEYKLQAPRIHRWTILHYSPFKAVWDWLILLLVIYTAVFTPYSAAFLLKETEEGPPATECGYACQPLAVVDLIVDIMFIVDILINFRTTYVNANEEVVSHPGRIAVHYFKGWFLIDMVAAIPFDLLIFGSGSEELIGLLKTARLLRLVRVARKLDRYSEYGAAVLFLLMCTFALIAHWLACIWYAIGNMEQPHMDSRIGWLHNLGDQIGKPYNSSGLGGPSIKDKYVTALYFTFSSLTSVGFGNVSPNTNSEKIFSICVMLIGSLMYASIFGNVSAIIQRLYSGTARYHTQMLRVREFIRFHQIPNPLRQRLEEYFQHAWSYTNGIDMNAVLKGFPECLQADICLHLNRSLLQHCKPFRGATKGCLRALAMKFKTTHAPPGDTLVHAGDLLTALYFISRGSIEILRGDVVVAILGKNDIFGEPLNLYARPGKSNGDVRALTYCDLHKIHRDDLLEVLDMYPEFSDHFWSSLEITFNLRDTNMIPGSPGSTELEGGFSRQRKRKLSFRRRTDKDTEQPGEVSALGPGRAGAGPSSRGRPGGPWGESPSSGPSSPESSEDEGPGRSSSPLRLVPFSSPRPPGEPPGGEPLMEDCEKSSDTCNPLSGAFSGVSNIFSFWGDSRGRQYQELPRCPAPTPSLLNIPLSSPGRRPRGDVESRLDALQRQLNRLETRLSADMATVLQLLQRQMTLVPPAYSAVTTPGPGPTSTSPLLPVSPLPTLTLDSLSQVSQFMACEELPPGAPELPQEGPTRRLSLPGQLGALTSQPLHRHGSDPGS

| Compound | hERG current change (%, negative = inhibition) at 10uM [%] |
| --- | --- |
| Cc1cc(N2CCN(C(=O)c3ccco3)CC2)n2nc(C)nc2n1 | -44 |
| CC(C)c1ccc(C(=O)NCCCN(C)C)cc1 | -17.1 |
| CC1(C)CC(=O)C(C=NCCN2CCN(C3CC(=O)N(c4ccc(Cl)c(Cl)c4)C3=O)CC2)=C(O)C1 (stereo not drawn) | -50.2 |
| Cc1ccccc1C(=O)Nc1ccnn1C1CCN(Cc2ccccn2)CC1 | -33.9 |
| COc1cccc(C(=O)NCC2CCN(c3ccc(S(=O)(=O)N4CCOCC4)cc3)CC2)c1 | -22.9 |
| Cc1ccc(S(=O)(=O)N2CCN(CC(=O)N/N=C\c3ccccn3)CC2)cc1 | -36.3 |
| Cl.c1ccc(COc2cccc(CNCc3ccccn3)c2)cc1 | -45.2 |
| O=C(CSc1nnc(C2CC2)n1CC1CCCO1)Nc1ccc(Cl)cc1 (stereo not drawn) | -56.8 |
| COc1ccccc1NC(=S)N1CCN(C/C=C/c2ccccc2)CC1 | -0.974 |
| Cc1cccc(N(C(=O)Cc2cccs2)C(C(=O)NC2CCCC2)c2ccncc2)c1 (stereo not drawn) | 8.83 |
| O=C(O)C(=O)O.c1ccc(OCCOCCN2CCN(C(c3ccccc3)c3ccccc3)CC2)cc1 | -72.7 |
| COc1ccc(CNC(=O)CCc2ccc(S(=O)(=O)N3CCCCCC3)cc2)cc1 | -54.9 |
| Nc1nonc1OCCN1CCN(c2ccc([N+](=O)[O-])c3cccnc23)CC1 | -71.7 |
| COc1ccc(N2CCN(CC(O)COc3ccc([N+](=O)[O-])cc3)CC2)cc1.Cl (stereo not drawn) | -62.5 |
| CCOC(=O)N1CCN(CCC(=O)Nc2ccc(OC(F)(F)F)cc2)CC1 | -63.3 |
| Cc1ccc(OCCOc2cccc3ccc(C)nc23)c([N+](=O)[O-])c1.O=C(O)C(=O)O | -10.7 |
| O=C(N/N=C\c1ccc(-c2ccc([N+](=O)[O-])cc2)o1)C1COc2ccccc2O1 (stereo not drawn) | -7.36 |
| Cc1ccc(S(=O)(=O)NC2CCCC2)cc1C | -9.68 |
| CN1CCN(C(=O)c2ccc(C3SCC(=O)N3Cc3ccco3)cc2)CC1 (stereo not drawn) | 6.13 |
| Cn1c(=O)n(C)c2cc(N3CCOCC3)c(NC(=O)c3cccc(Cl)c3)cc21 | 5.25 |
| COc1ccc(S(=O)(=O)Nc2ccc3c(c2)OCO3)cc1OC | 21.7 |

| Compound | hERG current change (%, negative = inhibition) at 10uM [%] |
| --- | --- |
| COc1ccc(OCC(=O)Nc2cccc(C(C)=O)c2)cc1 | -7.29 |
| CN1CCN(c2ccccc2NC(=O)c2ccc(-c3ccccc3[N+](=O)[O-])o2)CC1 | -67.9 |
| CC(=O)c1ccc(NC(=O)CSc2nc(=O)n(CCN3CCOCC3)c3c2CCC3)cc1 | -7.74 |
| Cc1ccc(S[C@@H](CCN2CC[C@H](NC(=O)OCc3ccccc3)CCC2=O)c2ccccc2)cc1 | -26.1 |
| CN(C)S(=O)(=O)N1CCN(C(=O)N2CCCCCC2)CC1 | -12.2 |
| O=C(NC(=S)Nc1ccc(N2CCOCC2)cc1)c1cncc(Br)c1 | 19.5 |
| O=C(Cn1ncc2c3ccccc3n(Cc3ccccc3)c2c1=O)NCCCN1CCCC1 | -72.5 |
| Cc1cccc(-n2cnc3cc(C(=O)N4CCc5ccccc54)ccc32)c1 | -61.5 |
| CCN1CCN(Cc2ccccc2NC(=O)Nc2ccc(C)cc2)CC1 | -0.992 |
| Cc1ccc(S(=O)(=O)N2CCCC(C(=O)N3CCN(c4ccccc4)CC3)C2)cc1 (stereo not drawn) | -46.5 |
| COc1cccc(C(=O)C2CCCN(Cc3ccc4nsnc4c3)C2)c1 (stereo not drawn) | -26 |
| CCS(=O)(=O)Nc1cccc(C(=C2CCCCC2)c2cnc[nH]2)c1 | -30.2 |
| Cc1c(Cl)cccc1NC(=O)CN1CCC(NC(=O)C2CCCCC2)CC1 | -0.0286 |
| CCN1C(=O)c2cccc3c(NC(=O)c4ccccc4)ccc1c23 | 9.37 |
| COc1ccc(SC[C@H](CC(C)C)N2CCN(C)CCC2=O)cc1 | -36.3 |
| CCOC(=O)CNC(=O)c1cn(CC(C)C)c(=O)c2cc(OC)c(OC)cc12 | -24 |
| COc1ccc(-n2nc(C(=O)NCC(=O)NCc3ccc(F)cc3)c3ccccc3c2=O)cc1 | -12.1 |
| Cc1ccc(C)c(N2CCN(S(=O)(=O)c3ccc4c(c3)C(C)(C)C(=O)N4C)CC2)c1 | 3.88 |
| CC(=O)Nc1ccccc1NC(=O)C/C(C)=N/NC(=O)c1ccncc1 | 19.6 |
| C#CCOCCOCCOCCNc1nc(N2CCN(C(=O)CCCCCCCCCCNC(=O)[C@H](CCC(=O)O)n3cc(CCCCCN)nn3)CC2)nc(N2CCN(C(=O)CCCCCCCCCCNC(=O)[C@@H]([C@H](C)O)n3cc(C)nn3)CC2)n1 | 20.1 |
| O=C(CSc1nc2c(sc3ccccc32)c(=O)n1CCc1ccccc1)NCc1ccco1 | -8.32 |

Source: article PMC4336329 (PLoS ONE, 2015)
